Screens from PubChem BioAssay.
DT40 TDP1 no CPT: qHTS for Inhibitors of human tyrosyl-DNA phosphodiesterase 1 (TDP1): qHTS in cells in absence of CPT. Potency, µM (top dose mostly 46.2 µM), actives largely listed as inhibitors. DT40 Tdp1-/- hTDP1 cells, no CPT, ATP luminescence, 48 h. hit rate 15% among 420,000. AID 686978, 2013; further: nearly all actives have a fitted effect of over 55% in size
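Readout: luminescence from CellTiter-Glo after 30 min in the dark at RT. Cells: DT40 Tdp1-/- with stable hTDP1, 400/well. Exposure: compounds alone, ≥48 hr, 37 °C.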
IL1B secr inh: inflammasome signaling inhibition, IL-1 beta readout; THP-1 LPS/ATP IL-1B secretion, AlphaLISA, 16 h; hits give low values; activity change, % at 57.5 µM; hit rate 4.7% among 360,000; in the data active means activity change below about -50%; inconclusive means mostly about -30% to -49%
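Secreted IL-1B measured by AlphaLISA bead assay after 16 h compound exposure of THP-1 cells; compounds (final up to 57.5 uM) added 1 h before LPS (250 ng/mL) and ATP (1.25 mM) stimulation; lower signal means less secretion.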
HT1080-NT tox: kills 2HG-producing HT-1080-NT fibrosarcoma cells | HT-1080-NT fibrosarcoma viability, CellTiter-Glo ATP luminescence, 48 h | Potency, µM (doses to about 46.1 µM), actives largely listed as cytotoxic | hit rate 1.6% among 360,000;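 further: NT is the 2HG producing partner of a matched IDH1 knockdown line; nearly all actives have a fitted effect of over 55% in size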
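Viability by CellTiter-Glo luminescence after 48 h compound exposure at 37C of HT-1080-NT cells (750/well, RPMI, 5% FBS). % activity scaled between DMSO wells and medium-only wells, then curve-fitted and categorized by curve class.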
ELG1 DNA repair: inhibitors of ELG1-dependent DNA repair in HEK293T cells; HEK293T ELG1-luciferase reporter, luminescence, 16 h; DNA damage induced by 5-fluorouridine; Potency, µM (titrated, usually from 46.1 µM), most hits filed as inhibitors; hit rate 2.3% among 330,000; AID 504467; further: nearly all actives have a fitted effect of over 55% in size
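Reporter activity after DNA damage by 5-fluorouridine is monitored. Compound-treated cells incubate 16 hr at 37 °C, then ONE-Glo is added for 30 min before luminescence reading.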
HT1080 IDH1KD tx: kills HT-1080 cells with IDH1 knockdown | Potency, µM (titrated, usually from 46.1 µM), usual class: cytotoxic | hit rate 2% among 360,000 | HT-1080 IDH1 knockdown viability, ATP luminescence, 48 h
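Assay cells: HT-1080 with IDH1 knockdown, 750 per well, RPMI/5% FBS. Exposure: 48 h at 37 °C following 2 h pre-incubation. Read: CellTiter-Glo luminescence; fitted concentration-response, curve class assigned.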
TDP1 cell CPT: DT40-hTDP1 cell growth loss with CPT. chicken DT40 Tdp1-/-;hTDP1 cells + 20 nM CPT, ATP luminescence, 48 h. Potency, µM (series often up to 46.2 µM), usual class: inhibitors. hit rate 12% among 420,000; further: nearly all actives have a fitted effect of over 55% in size
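Chicken DT40 Tdp1-/- cells stably complemented with human TDP1 were seeded at 400 cells/well in medium containing 20 nM camptothecin, exposed to pin-transferred compounds, and grown at 37 °C for at least 48 hr. Viability was read as ATP luminescence.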
Hits are given with their value; n = inactive; u = inconclusive; x = no result shown; ! = not active in a repeat; [ ] = remark or other dose. Only some compounds are listed: those with a hit (about 19% of all), similar ones and a draw of the others. Unless noted, the call rests on the fitted dose curve; in most records, active means well fitted curve in the direction sought with a large enough effect; inconclusive means small, poorly fitted or top-dose-only effect, or another doubt; inactive means no such curve, though single readings can be large; an effect the other way counts as inactive or inconclusive.

SMILES | DT40 TDP1 no CPT | IL1B secr inh | HT1080-NT tox | ELG1 DNA repair | HT1080 IDH1KD tx | TDP1 cell CPT
CCOc1cc(CNCCc2ccc(S(N)(=O)=O)cc2)ccc1OCC(=O)NC1CCCCC1 | 23µM | n | n | u | n | u
O=C(C[n+]1cccc(Br)c1)c1ccc(F)cc1 | n | x | x | x | x | n
Cc1ccc(-c2cc(C(=O)NCc3ccccc3Cl)c3ccccc3n2)cc1C | u | x | x | x | x | 15µM
CC(C)CN(C(=O)CSc1nc2ccccc2o1)c1c(N)n(Cc2ccccc2)c(=O)[nH]c1=O | 21µM | n | n | n | n | 18µM
CC(C)NS(=O)(=O)c1ccc(Br)c(C(=O)OC(C)C(=O)NC2CCCCC2C)c1 (stereo unspecified) | u | n | n | n | n | n
O=C(CCCCCN1C(=O)[C@@H]2Cc3ccccc3CN2C1=O)Nc1ccccc1F | u | n | n | n | n | u
C/C(=N\Nc1nc2ccccc2[nH]1)c1ccc2c(c1)OCO2 | 26µM | -83 | u | n | u | 15µM
O=C(Nc1cc(S(=O)(=O)N2CCOCC2)ccc1N1CCCC1)c1ccc2c(c1)S(=O)(=O)c1ccccc1C2=O | u | u | n | 10µM | n | 13µM
Cc1cc(/C=C(\C#N)C(=O)Nc2ccc(Cl)cc2)c(C)n1-c1ccc(N2CCOCC2)c([N+](=O)[O-])c1 | 7.3µM | u | n | u | n | 7.3µM
CN(C)S(=O)(=O)c1cccc(NC(=O)COC(=O)c2ccc3ccccc3n2)c1 | n | n | n | n | n | n
N=C(N)c1ccc(/C=C/c2ccc(C(=N)N)cc2O)cc1 | u | n | n | n | n | 13µM!
O=C(COc1cccc(C(F)(F)F)c1)N1CCN(c2ccc(O)cc2)CC1 | u | n | n | 16µM | u | u
CN1C(=O)C(C)(C)c2cc(S(=O)(=O)N3CCC(C(=O)NCc4ccc(F)cc4)CC3)ccc21 | u | n | n | n | n | 7.31µM
O=C(CN1CCN(S(=O)(=O)c2ccc(Cl)cc2)CC1)N1CCCC1 | n | n | n | n | n | n
Cc1cc(C)n(-c2cccc3cccnc23)n1 | n | n | n | n | n | n
S=C(N/N=C/c1ccc(Cl)c(Cl)c1)Nc1ccccc1Cl | u | n | 15µM | u | 8.2µM | 23µM
CCn1c(N2CCN(CC(=O)c3c(C)n(C)c4ccc(OC)cc34)CC2)nc2c1c(=O)[nH]c(=O)n2C | u | x | n | u | n | u
CCC(=O)N1CCc2cc(Br)cc(S(=O)(=O)CCC(=O)N3CCN(c4ccc(OC)cc4)CC3)c21 | n | x | x | x | x | n
Nc1nc(Nc2cccc(F)c2)nc(N2CCOCC2)c1[N+](=O)[O-] | n | n | n | n | n | n
CCSc1nc2n(n1)C(c1ccc(C(=O)O)cc1)C(C(=O)Nc1ccccc1C)=C(C)N2 (stereo unspecified) | n | x | x | x | x | n
Cc1ccc(CN2CCCn3nc(C(=O)NCc4ccc(OC(C)C)cc4)cc3C2=O)cc1 | 16µM | x | x | x | x | 18µM
C(=N\Nc1nc2ccccc2[nH]1)/c1ccc2c(c1)OCO2 | u | u | n | u | n | u
Cn1c(SCC(=O)NNC(=O)c2ccccc2)nnc1C(F)(F)F | n | n | n | n | n | n
COc1ccc2[nH]c(=O)c(CN(Cc3nnnn3Cc3ccc(F)cc3)CC3CCCO3)cc2c1 (stereo unspecified) | u | n | n | u | n | u
O=C(Nc1cccnc1Cl)c1cc([N+](=O)[O-])ccc1Cl | u | -63 | u | u | u | u
SMILES | DT40 TDP1 no CPT | IL1B secr inh | HT1080-NT tox | ELG1 DNA repair | HT1080 IDH1KD tx | TDP1 cell CPT
COc1ccc(N(C)C(=O)CCC(=O)Nc2ccc3nc(N4CCOCC4)cc(C)c3c2)c(OC)c1 | 16µM | n | n | u | n | u
COc1cccc(CNC(=O)CN2C(=O)N(c3c(C)cccc3C)S(=O)(=O)c3ccccc32)c1OC | 16µM | x | x | x | x | 16µM
CCCc1ccc(OCC(=O)Nc2sc3c(c2C(=O)OC)CCCCC3)cc1 | u | x | x | x | x | n
O=C1NC[C@H](CCCCN2CCN(Cc3ccccc3)C(=O)C2=O)N(CC2CCCCC2)C1=O | n | n | n | x | n | n
COc1ccc(Cl)cc1NC(=S)NC(=O)c1ccco1 | n | n | n | u | n | u
COc1ccc(CN2C(=NC(=O)CCc3ccccc3)SC3CS(=O)(=O)CC32)cc1 (stereo unspecified) | n | n | n | n | n | n
Cc1cccc(OCCN2C(=O)C(=O)c3cc(C)ccc32)c1 | 0.46µM | u | 2.9µM | n | u | 0.37µM
COCCNC(=S)N1CCc2cc(OC)c(OC)cc2C1c1cccs1 (stereo unspecified) | n | n | n | u | n | n
S=c1[nH]cnc2scc(-c3ccc(Cl)cc3)c12 | u | x | n | 16.4µM | u | u
Cc1ccccc1Cn1c(CN2CCc3ccccc3C2)nc2c1c(=O)n(C)c(=O)n2C | 21µM | -59 | u | 13µM | u | u
Cc1ccc(C)c2sc(N3CCN(C(=O)c4ccco4)CC3)nc12 | 18µM | x | x | x | x | u
OCc1nc2ccccc2n1Cc1c(F)cccc1Cl | 15µM! | n | n | n | n | u
COc1ccc(NS(=O)(=O)c2cc(NC(=O)c3cccs3)ccc2N2CCCC2)cc1 | 21µM | n | n | u | n | u
CC[C@@H]1CC=C[C@H]2[C@H]1C(=O)N(Cc1ccccc1)[C@H]2c1ccoc1 | 15µM | -107 | u | n | u | 16µM
